Screening data deposited in PubChem BioAssay by National Center for Advancing Translational Sciences (NCATS).
Tau ThT inhib: tau fibrillization inhibition (ThT binding); P10636; recombinant tau K18 P301L, heparin-induced fibrillization, ThT fluorescence; Potency, µM (top dose mostly 57.4 µM), without a hit: top-dose activity, negative = inhibition, actives largely listed as inhibitors; hit rate 2.1% among 270,000; note: nearly all actives have a fitted effect of over 55% in size
Target sequence (P10636 561-689 P618L limits assumed): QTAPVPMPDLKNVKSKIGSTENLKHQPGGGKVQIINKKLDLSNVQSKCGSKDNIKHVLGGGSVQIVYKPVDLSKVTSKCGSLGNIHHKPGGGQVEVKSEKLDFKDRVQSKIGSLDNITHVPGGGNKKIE
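Using a mix of unlabeled (15 uM) and Alexa 594-labeled (0.24 uM) tau K18 P301L, heparin-triggered fibrillization over 6 hr at 37 C was scored by ThT fluorescence.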
ALDH1A1 block: ALDH1A1 (human) enzyme inhibition. Potency, µM (series often up to 75.3 µM), inactives show at the top dose activity, negative = inhibition, usual class: inhibitors. hit rate 7.3% among 220,000. AID 1030. P00352. Purified ALDH1A1, NADH fluorescence, propionaldehyde substrate; active = well fitted inhibition curve with a large enough effect, not every such curve was filed as active; inconclusive = small, poorly fitted or top-dose-only effect, or another doubt; inactive = no such curve, though single readings can be large or run the other way;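 note: plate controls were no enzyme wells and a reference inhibitor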
HPGD inh: blocks human HPGD enzyme activity; P15428; purified HPGD, NADH fluorescence kinetic, PGE2 substrate; Potency, µM, inactives show at the highest dose activity change, negative = inhibition, hits mostly inhibitors; hit rate 4.3% among 150,000; active = well fitted inhibition curve with a large enough effect, not every such curve was filed as active; inconclusive = small, poorly fitted or top-dose-only effect, or another doubt; inactive = no such curve, though single readings can be large or run the other way
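20 nM HPGD preincubated 15 min at room temperature with compound in 50 mM Tris-HCl pH 8, 0.01% Tween 20. Started with 1 mM NAD+ and 30 uM prostaglandin E2; NADH fluorescence (360/450 nm) read 5 times over 30-s intervals, last minus first.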
Tau fluor counter: counter-screen for tau fibril formation inhibitors; Potency, µM (doses to about 57.7 µM), inactives show at the highest dose activity change, negative = decrease; tau K18 P301L (four-repeat tau fragment) Alexa594 fluorescence, heparin fibrillization; hit rate 0.93% among 280,000; note: nearly all actives have a fitted effect of over 55% in size
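Human K18 P301L tau (15 uM unlabeled plus 0.24 uM Alexa 594-labeled, final) in 100 mM sodium acetate pH 7 was mixed with compound and 20 uM heparin and incubated 6 hr at 37 C.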
Tau fibril FP: blocks human tau fibril formation measured by polarization | P10636 | K18 P301L tau heparin fibrillization, Alexa594 FP, 6 h | Potency, µM (highest dose often 57.7 µM), inactives show at the highest dose activity, negative = inhibition, hits mostly inhibitors | hit rate 0.39% among 280,000 | AID 1468; note: nearly all actives have a fitted effect of over 55% in size
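Human tau K18 […] P301L fragment, 15 uM unlabeled plus 0.24 uM Alexa 594-labeled tau (final), with compound and 20 uM heparin in 100 mM sodium acetate pH 7; 6 hr at 37 C, then Alexa 594 FP read.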
NPSR antag: neuropeptide S receptor (human) antagonism, cAMP; Q6W5P4; CHO-NPSR cells, cAMP TR-FRET, antagonist mode; Potency, µM (series often up to 38.3 µM), without a hit: top-dose activity change, negative = inhibition, usual class: inhibitors; hit rate 1% among 220,000; AID 1461; note: nearly all actives have a fitted effect of over 50% in size
Target sequence (Q6W5P4 whole entry, looked up): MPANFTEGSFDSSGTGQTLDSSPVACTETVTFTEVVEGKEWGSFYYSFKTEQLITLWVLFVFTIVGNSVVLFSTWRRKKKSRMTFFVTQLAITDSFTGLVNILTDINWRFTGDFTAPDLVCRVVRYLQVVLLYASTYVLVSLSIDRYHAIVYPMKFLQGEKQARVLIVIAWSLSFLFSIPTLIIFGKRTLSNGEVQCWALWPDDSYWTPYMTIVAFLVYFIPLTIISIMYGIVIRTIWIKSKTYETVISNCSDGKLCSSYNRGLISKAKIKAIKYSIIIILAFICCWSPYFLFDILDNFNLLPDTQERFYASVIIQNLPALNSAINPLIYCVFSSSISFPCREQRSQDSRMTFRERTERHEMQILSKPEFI
Starred values were filed as active, the others as inactive; ? = inconclusive; / = no result shown; ! = repeats disagree; [ ] = another dose, or the depositor's remark. A selection: hits, their analogues and other compounds. The true share with any hit is near 9.5%. Unless noted, calls come from the whole dose curve; as a rule, active = well fitted curve in the direction sought with a large enough effect; inconclusive = small, poorly fitted or top-dose-only effect, or another doubt; inactive = no such curve, though single readings can be large; an effect the other way counts as inactive or inconclusive. Unless noted, % is set by controls: 0 for no effect and ±100 for the full control effect; potency is the fitted concentration of half-maximal effect.

SMILES	Tau ThT inhib	ALDH1A1 block	HPGD inh	Tau fluor counter	Tau fibril FP	NPSR antag
C=C1C(=O)O[C@@H]2[C@H]3O[C@]3(C)CCC=C(C)CC[C@@H]12	?	20µM*	-4.5%	-16.0%	-1.8%	3.2%[46.1 µM]
Oc1ccc(C(=S)N2CCCCCC2)cc1	?	?	?	-12.5%	?	-1.5%[46.1 µM]
CCOc1ccc(NC(=O)c2nn(C)c3c2CS(=O)(=O)c2ccccc2-3)cc1	-3.0%	/	/	-9.2%	-5.9%	/
O=[N+]([O-])c1ccc(O)c(/C=N/Nc2ccccc2Cl)c1	?	-6.6%	/	-25.0%	0.1%	0.8%
CC(C)(C)NCc1cc2ccccc2[nH]c1=O	-5.8%	20µM*	?	-2.6%	1.8%	8.4%[46.1 µM]
COc1ccc(/C=N/c2c(-c3ccco3)nc3ccccn23)cc1OC	22.4µM*	?	-28.7%	22.4µM*[quencher]	?	-22.2%[46.1 µM]
Cc1nn(-c2ccccc2)c(N)c1Sc1ccc([N+](=O)[O-])cc1	5.5%	1.41µM*	20µM*	-0.9%	-4.4%	-16.3%[46.1 µM]
O=C(N/N=C/c1ccccn1)c1cc(-c2cccc3ccccc23)n[nH]1	?	22.8%	-21.7%	-19.2%	1.0%	2.2%
COc1ccccc1NC(=S)NCCSc1ccc(Cl)cc1	-5.8%	-0.3%	-9.8%	?	-13.0%	-2.1%
CNS(=O)(=O)c1ccc(N=Cc2c(C)[nH]n(-c3ccc(C)cc3C)c2=O)cc1	-5.3%	3.6%	/	-2.8%	6.6%	-4.0%
COc1cc2c(cc1NC(=S)NC(=O)c1c(OC)cccc1OC)oc1ccccc12	-1.3%	?	-17.9%	-21.9%	28.2µM*	-3.1%
CC(C)OC(=O)c1cn(-c2ccccc2)nc1-c1ccco1	-11.3%	11.2µM*	-24.2%	3.1%	8.3%	?
O=C(CCSCc1ccc(Cl)cc1)NC1CCCC1	-1.8%	-0.6%	17.8µM*	-4.5%	-2.1%	-15.1%[46.1 µM]
CCCN1CN(Cc2ccccc2)CNC1=S	-5.8%	1.6%	-4.2%	-2.5%	0.7%	-9.1%[46.1 µM]
COc1cc(-c2noc(-c3cccc(Cl)c3)n2)cc(OC)c1OC	4.9%	-4.0%	-12.7%	8.1%	2.6%	8.0%[46.1 µM]
O=C1COc2ccc(C(=O)CSc3nnc(Cc4cccs4)n3-c3ccccc3)cc2N1	?	3.16µM*	-25.7%	-25.9%	0.3%	-11.3%[46.1 µM]
Cc1cc(=O)[nH]c(/N=C(\N)Nc2ccc(Cl)cc2)n1	/	-8.3%[13.5 µM]	-7.2%	/	/	/
CCCCS(=O)(=O)Nc1ccc2cn[nH]c2c1	9.5%	-8.5%	/	5.6%	1.6%	-6.3%
O=C(CCC(=O)N1CC2CCCN2c2ccccc21)NCc1ccccc1 (stereo unspecified)	-2.7%	/	/	-14.1%	2.6%	/
COc1ccc(-c2csc(NNC3=NCCCCC3)n2)cc1	25.1µM*	12.6µM*	/	-21.7%	?	-24.5%
CCOC(=O)C1(Cc2ccccc2C(F)(F)F)CCN(C2CCN(C(C)=O)CC2)CC1	-1.2%	3.5%	/	-0.6%	-4.9%	-2.6%
CCc1ccccc1NC(=O)CC1NCCNC1=O (stereo unspecified)	-4.2%	/	/	-8.5%	-1.6%	/
COC(=O)c1c(NC(=O)CCC(=O)O)sc(Cc2ccccc2)c1C	/	/	/	-10.9%	7.5%	-14.4%
CC1(C)C(=O)Nc2ccccc2N1C(=O)COc1ncnc2c(Cl)cc(Cl)cc12	?	28.2µM*	/	-26.8%	-14.3%	-11.6%[46.1 µM]
Cc1ccc(-c2noc(CCC(=O)NCCN3CCc4ccccc4C3)n2)cc1	-14.5%	7.2%	-14.8%	-11.0%	-2.0%	1.9%[46.1 µM]
Cc1ccc(C(=O)NC(=S)NNC(=O)CC#N)cc1	-10.9%	-0.1%	/	5.8%	-0.5%	-4.7%
N#Cc1nc(-c2cccs2)oc1NCc1ccc(Cl)cc1	-10.0%	?	?	17.8µM*[quencher]	?	-21.9%[46.1 µM]
Cc1cc(C)c(C#N)c(SCC(=O)c2ccccc2)n1	?	22.4µM*	/	-27.7%	4.0%	28.4%
